We go through 37 compounds from PubChem BioAssay (NCI).

The panel holds about 83,000 compounds, 20% with a hit somewhere; the sample as a whole holds those more often.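 Treatment: one concentration, 48 hours, 96-well format. Scoring: percent growth, with anything below 10 considered active.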 Unmarked numbers belong to inactive results. Active and inactive are the calls of the source.

This assay relates to IGROV1 ovarian. Put plainly: NCI-60 one-dose screen, 48 h (100 = growth as untreated, 0 = no growth, -100 = all killed). The note with it: 10 µM unless noted.
Take `O=C(CCCCCCSc1nc(-c2ccc(Cl)cc2)cc(-c2ccc(Cl)cc2)n1)NO`: the growth was 27.6%. To `O=C1CC(C(F)(F)F)Cc2nc3ccc(Br)cc3cc21` (configuration not stated) belongs 73.4%; to `COc1ccc(C2NC(=O)C(C#N)c3c2sc2c(F)cccc32)cc1` (configuration not stated), 41.1%; to `CCCCCn1sc(=O)n(Cc2ccc(CNC(=O)OCc3ccc4cccc(O)c4n3)cc2)c1=O`, -85.9% (active). The result for `O=[N+]([O-])c1cccc(N=NNc2cccc([N+](=O)[O-])c2)c1` reads 125%. `CCN(CC)CCCOc1ccc2c(c1)O/C(=C\c1cccc(OC)c1)C2=O`: the growth was 97.7%. The result for `O=C(OCc1ccc2c(Cl)cc(Cl)c(O)c2n1)N1CCNCC1` reads 34.8%; that for `C=CCCCCOc1ccccc1-c1cnc(OCCCCC=C)n1C`, 62.9%; that for `CSc1nc(=S)c2nc(SC)n(-c3ccccc3)c2[nH]1`, 101%. The result for `CC1Cc2c(Cl)ncnc2N(C)c2ccc(O)cc21` (configuration not stated) reads 103%; that for `Nc1nc(Nc2ccccc2)c2ncn(Cc3ccc4c(c3)OCO4)c2n1`, 64.2%; that for `COc1ccc(-c2cc(-c3ccc(Cl)cc3)nc(SCCCCCCC(=O)NO)n2)cc1`, 11.1%.

For the compound `COc1ccc(C(=O)CSc2nccc(Nc3ccc(C(=O)O)cc3)n2)cc1`, the growth was 91.8%. As for `CC1(C)OC2[C@@H](CNC(=O)NC(=O)NC(=O)CI)O[C@@H](n3cnc4c(NC(=O)Nc5ccccc5)ncnc43)[C@H]2O1` (some centres not stated), the growth is 15.5%. To `Cn1cc(-c2noc(-c3cn(C)c4ncc(F)cc34)n2)c2cc(Cl)ccc21` belongs 51.7%; to `COCCCNc1nc(NC(=O)c2cc(Br)cc(C(F)(F)F)c2)cc(-c2cccnc2)n1`, 91.3%; to `O=C(NCCCNC(=O)OCc1ccc2cccc(O)c2n1)OCc1ccc2cccc(O)c2n1`, 24.1%. The result for `COc1cccc(-c2[nH]c(=S)ncc2C(=O)c2ccccc2)c1` reads 77.2%. For `CCN(CCO)CCC(=O)c1ccc([N+](=O)[O-])cc1`, the growth was 108%. The result for `Cc1ccc(N)c(O)c1` reads 69.6%. The result for `CC(C)C1=NOC(=O)C1=Cc1cn(-c2ccccc2)nc1-c1ccc(Br)cc1` reads 72.5%; that for `Cc1cc[n+](CCCCCCCCCC[n+]2ccc(C)cc2)cc1`, 112%. With `C[C@@H](NC(=O)[C@@H](CC(=O)N1CCC(N2CCCCC2)CC1)N1C(=O)[C@@H](N2C(=O)OC[C@@H]2c2ccccc2)[C@H]1/C=C/c1cccc(Cl)c1)c1ccccc1`, the growth was 86%. Regarding `C/C=C/C1OC23CCCCC2C(C#N)(C(=N)O3)C1(C#N)C#N` (configuration not stated), the growth was 96.2%. The result for `CCCOc1ccc(-c2nc(-c3ccc(N)cc3)cs2)cc1` reads 94.8%; that for `Cc1ccccc1OC(=O)c1cccc(Cl)c1`, 104%; that for `CC(C)c1ccc(C(=O)Nc2nc3ccc(O)cc3s2)cc1`, 49.1%. For the compound `COc1cc(-c2nc(SCCC(C)C)nc(Nc3ccc(S(N)(=O)=O)cc3)c2C#N)cc(OC)c1OC`, the growth was 40.5%. On to `O=C(CSc1nc2ccc([N+](=O)[O-])cc2[nH]1)Nc1cccc(Cl)c1`, for which the growth is 37.9%. The result for `COc1ccc2nc3cc(Cl)ccc3c(Nc3ccc(O)cc3)c2c1` reads 71.3%. To `O=C(OCc1ccc2c(Cl)cc(Cl)c(O)c2n1)N1CCN(C(=O)c2cc3cc(F)ccc3[nH]2)CC1` belongs 11.2%; to `COc1ccc(C(C(=O)O)c2ccc(OC)cc2)cc1`, 118%; to `O=C1COCCN1c1ccc(NCc2cn(Cc3ccc(F)cc3)c3ccccc23)cc1`, -18.9% (active). Take `O=C(Nc1cc(-c2cccnc2)nc(NCCCN2CCOCC2)n1)c1cc(Br)cc(C(F)(F)F)c1`: the growth was 63.1%.

As to `CS(=O)(=O)c1cccnn1`, the growth was 78%. For `C[C@]12CCc3c(ccc4cc(O)ccc34)[C@@H]1CC[C@H]2O`, the growth is 110%. To `CN(Cc1cccc(C(F)(F)F)c1)C(=O)[C@@H](CC(=O)N1CCC(N2CCCCC2)CC1)N1C(=O)[C@@H](N2C(=O)OC[C@@H]2c2ccccc2)[C@H]1/C=C/c1ccccc1` belongs 89.6%.
